# In the library only some 14% were active in any assay of this set; here they are far more common.
# Giardia FBPA inh = qHTS Assay for Inhibitors of Fructose-1,6-bisphosphate Aldolase from Giardia Lamblia. A8B2U2. purified Giardia FBPA. Potency, µM (doses to about 59.6 µM), inactives show at the top dose activity, negative = inhibition, most hits filed as inhibitors. 290,000 compounds, 0.71% hits. AID 2451, 2010; note: potency is the fitted concentration of half-maximal effect; % is set by controls: 0 for no effect and ±100 for the full control effect; nearly all actives have a fitted effect of over 55% in size
#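 Giardia FBPA (40 nM reagent) was preincubated 10 min at RT with compound (up to 57.5 uM final), then substrate plus GAPDH/TPI/NAD/arsenate coupling system with diaphorase/resazurin was added; resorufin fluorescence (525/598 nm) was read after 20 min.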
# Cycloheximide cs = Cycloheximide Counterscreen for Small Molecule Inhibitors of Shiga Toxin; cell reporter, cycloheximide protein synthesis inhibition counterscreen; max response, %; 300,000 compounds, 12% hits; AID 2314, 2010; in the data active = max response mostly above about 13%, no sharp cut-off; inactive = mostly below about 14%; note: read at 38.3 µM for the half of the compounds with a filed dose; 0% is about no effect
# LmPK inhibitor = qHTS Assay for Inhibitors of Leishmania Mexicana Pyruvate Kinase (LmPK). purified LmPK, Kinase-Glo ATP luminescence, 1 h. Q27686. AID 1721, 2009. Potency, µM (titrated, usually from 57.5 µM), without a hit: at the highest dose activity change, negative = inhibition, most hits filed as inhibitors. 290,000 compounds, 0.37% hits; note: potency is the fitted concentration of half-maximal effect; % is set by controls: 0 for no effect and ±100 for the full control effect
# Target sequence (Q27686 whole entry, looked up): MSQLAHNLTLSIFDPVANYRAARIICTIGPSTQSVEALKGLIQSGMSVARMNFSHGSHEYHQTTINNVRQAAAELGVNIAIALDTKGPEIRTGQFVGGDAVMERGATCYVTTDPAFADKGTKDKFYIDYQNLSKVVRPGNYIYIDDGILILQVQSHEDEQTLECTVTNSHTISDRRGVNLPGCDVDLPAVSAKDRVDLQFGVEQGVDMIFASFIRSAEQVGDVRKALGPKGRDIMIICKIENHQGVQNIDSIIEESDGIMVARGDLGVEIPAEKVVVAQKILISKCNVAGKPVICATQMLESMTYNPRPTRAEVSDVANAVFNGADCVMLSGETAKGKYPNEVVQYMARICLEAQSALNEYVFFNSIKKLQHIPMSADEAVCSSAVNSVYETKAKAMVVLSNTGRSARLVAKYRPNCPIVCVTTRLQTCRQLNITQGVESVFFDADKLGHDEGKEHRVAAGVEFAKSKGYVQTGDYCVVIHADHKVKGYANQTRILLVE
#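 qHTS format; LmPK 0.1 nM; substrates PEP 0.5 mM and ADP 0.1 mM. One-hour room-temperature incubation, then coupled luciferase luminescence; 0.5 nM enzyme wells mark activation.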
# NS1 function inh = qHTS Assay for Inhibitors of Influenza NS1 Protein Function. Potency, µM (highest dose often 46.1 µM), for inactives: at the highest dose activity, positive = more growth. 270,000 compounds, 0.4% hits. AID 2326, 2010; calls by dose curve; note: potency is the fitted concentration of half-maximal effect; actives are rising curves; nearly all actives have a fitted effect of over 50% in size
#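 In this qHTS, NS1 from influenza A is expressed in budding yeast, where it slows growth. Cells are switched from glucose to 2% galactose medium (pH 6.0, -URA), treated with compound, and growth recovery is read at OD600.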
# Shiga inhibitor = A qHTS for Small Molecule Inhibitors of Shiga Toxin; AID 2315, 2010; 290,000 compounds, 9.2% hits; inhibition, % at 38.7 µM; Vero cells, Shiga toxin protein synthesis inhibition reporter; in the data active = inhibition mostly above about 28%, no sharp cut-off; inactive = mostly below about 43%; note: 0% is about no effect
# An asterisk follows results filed as active; i = inactive; ? = inconclusive; . = no result given; [ ] = dose if it differs, or a comment. Unless noted, calls come from the whole dose curve; as a rule, active = well fitted curve in the direction sought with a large enough effect; inconclusive = small, poorly fitted or top-dose-only effect, or another doubt; inactive = no such curve, though single readings can be large; an effect the other way counts as inactive or inconclusive.
SMILES,Giardia FBPA inh,Cycloheximide cs,LmPK inhibitor,NS1 function inh,Shiga inhibitor
Cc1ccc(CNC(=O)CCNC(=O)c2ccc(Br)o2)cc1,0.0%,-3.3,0.4%,-1.3%,-10.6
COc1ncc2ncc(=O)n(CCc3ccccc3)c2n1,1.2%,.,.,.,.
O=C(O)[C@@H]1C[C@@H](C(=O)O)N1,?,.,.,-11.4%,.
COc1ccc(CC(=O)NCC(C)(C)N2CCOCC2)cc1,.,-0.4,-0.5%,0.3%,0.4
Brc1ccc(-c2nc(N/N=C/c3cccnc3)c3ccccc3n2)cc1,-18.4%,31.6*,-19.6%,17.7%,103.4*
COc1cccc(NC(=O)CN2CCC(C)CC2)c1,0.7%,29.8*,-1.8%,2.4%,35.4*
COC(=O)c1cccc(N(CC(=O)NC2CCCC2)C(=O)CCC(=O)Nc2cc(C)on2)c1,3.6%,2.9,0.6%,-13.1%,6.1
Clc1nc2ccccc2cc1-c1nnn(-c2ccccc2)n1,10.5%,45.7*,-0.2%,-5.5%,58.7*
O=C1c2ccccc2-c2ccc(N(Cc3ccc(Br)cc3)Cc3ccc(Br)cc3)cc21,.,.,.,-12.9%,.
Cc1cccc(C(=O)OCC(=O)Nc2nccs2)c1,1.9%,19.3*,3.8%,-3.7%,36.2
COC(CN(C)C(=O)c1ccc2c(c1)NC(=O)c1ccccc1S2)OC,-5.6%,-2.7,4.8%,2.9%,-4.4
CC(=O)c1ccc(NC(=O)CSc2nccn2C)cc1,1.3%,11.0*,-6.8%,0.2%,65.6*
O=C(Nc1ccc2ccccc2c1)c1ccc(Cl)cc1Cl,0.0%,26.0*,-10.0%,4.7%,31.7*
Cc1cccnc1NC(=O)c1ccc(Cl)c(S(=O)(=O)N2CCCCCC2)c1,10.9%,3.5,-1.3%,-29.1%,-2.0
CCOC(=O)c1c(C)[nH]c(C(=O)CSc2nc3ccccc3o2)c1C,8.9%,5.0,5.1%,-1.1%,17.3
CC(=O)Nc1cccc(NC(=O)c2ccc3[nH]c(C)c(C)c3c2)c1,-16.8%,20.4*,0.1%,8.3%,56.1*
O=C1[C@@H]2[C@H]3[C@H](O)[C@H](O)C/C(=N/OC[C@@H](O)COCc4ccco4)[C@@H]3CC[C@H]2C(=O)N1c1ccc(F)cc1F,1.4%[12.9 µM],.,.,.,.
Cc1cc(NC(=O)c2ccc3c(c2)C(=O)N(c2cccc(C)c2C)C3=O)no1,-1.3%,-3.1,-0.8%,6.5%,-9.8
CCOCC(=O)Nc1nc2ccccc2s1,4.1%,47.6*,10.0%,0.5%,124.7*
NC(=S)NC(=O)/C=C/c1ccccc1,2.6%,30.3*,1.1%,.,65.8*
Cc1c(C(=O)N/N=C/c2ccc(-c3ccccc3[N+](=O)[O-])o2)sc(N)c1C#N,?,18.3*,1.9%,-18.4%,-5.7
C=CCNC(=O)C1CCN(S(=O)(=O)c2ccc3ccccc3c2)CC1,5.0%,1.2,-1.2%,-6.5%,-9.0
O[C@@H]1CN(Cc2ccccc2Cl)CC[C@H]1N1CCOCC1,6.0%,-1.4,-5.0%,17.9%,-1.6
O=C(NCc1ccncc1)C(=O)Nc1nc2ccccc2s1,-8.9%,41.8*,-2.6%,-4.0%,52.0*
O=C(O)c1ccc(-c2nnc(-c3cccc(Br)c3)o2)cc1,-2.0%,19.9*,-5.9%,-2.5%,35.4*
SMILES,Giardia FBPA inh,Cycloheximide cs,LmPK inhibitor,NS1 function inh,Shiga inhibitor
CCC1C(=O)NCCN1C(=O)c1ccc2nc(Cc3cccc(Cl)c3)oc2c1 (stereo unspecified),0.9%,-0.8,8.7%,-6.1%,-9.5
CC(=O)Nc1ccc(NC(=O)/C=C/c2ccc3c(c2)OCO3)cc1,-2.7%,31.8*,1.0%,1.5%,22.8
C/C(Cn1nc([N+](=O)[O-])cc1C)=N\NC(=O)COc1ccc(Cl)cc1Cl,-0.7%,-1.9,5.5%,-10.6%,-3.3
Cc1ccc(C(=O)CNc2ccccc2C)cc1,-0.5%,42.2*,-13.9%,-59.6%,118.2*
CSCC[C@@H](C(=O)Nc1ccc2c(c1)OCCO2)N1Cc2ccccc2C1=O,1.2%,27.3*,2.7%,-3.9%,58.8
CCC(Cc1ccccc1)NS(=O)(=O)c1ccc2c(c1)NC(=O)C(C)S2 (stereo unspecified),.,-5.2,-10.3%,-2.3%,17.6
Cc1cc(C)cc(OCc2nc(-c3cccnc3)no2)c1,1.9%,-5.0,1.4%,-1.4%,-7.9
COc1cccc(C(=O)Nc2ccc3nc4n(c(=O)c3c2)CCCC4)c1,4.5%,22.7*,-3.9%,-3.1%,55.9*
COc1ccc(-c2nnc(Nc3nc4c(OC)cccc4s3)o2)cc1,?,-3.9,3.2%,-44.5%,-5.1
O=c1c2ccccc2ncn1Cc1nc2ccccc2s1,-10.2%,-2.3,5.5%,-59.1%,7.4

# Screening results from PubChem.
